In PubChem BioAssay AID463173 (ICCB-Longwood Screening Facility, Harvard Medical School, 2010):
About 4,300 (8.3%) of roughly 52,000 compounds were called active. Only a selection was taken, and actives are over-represented in it overall. Values without a mark were called inactive. Rule as the data show it: active = survival mostly below about 52% (no sharp cut-off); inactive = mostly above about 56%.

tested on: DeltatarO mutant; experiment: S. aureus survival, RN4220 and DeltatarO strains – OD600, teichoic acid synthesis inhibitors, primary screen (AID 463173); settings: S. aureus RN4220 wild type/DeltatarO growth, OD600, 18 h, active compounds read low, screened at 18.75 µg/mL (by protocol)

Compound | survival
COc1cc(OC)c(C2C(C(=O)Nc3ccccc3)=C(C)Nc3ncnn32)cc1OC (configuration not stated) | 72%
COc1ccc(-c2cc(C(F)(F)F)nc(NCc3ccccc3)n2)cc1OC | 42% (active)
CC(CNC(=O)c1ccc2c(c1)nc1n2CCCCC1)c1ccccc1 (configuration not stated) | 62%
CCOC(=O)Cn1c(=O)oc2cc(S(=O)(=O)N3CCN(c4ccc(F)cc4)CC3)ccc21 | 117%
CCN1CCN(C(c2ccccc2Cl)c2sc3nc(-c4ccco4)nn3c2O)CC1 (configuration not stated) | 92%
CCOc1ccc(-n2ccn3c(CC(C)CC(=O)O)nnc3c2=O)cc1 (configuration not stated) | 182%
O=C1Nc2ccc(S(=O)(=O)Nc3ccccc3O)c3cccc1c23 | 62%
CCS(=O)(=O)c1ncc(N(Cc2ccco2)Cc2ccccc2F)c(C(=O)Nc2cccc(Cl)c2)n1 | 60%
Cc1ccccc1NC(=O)Cn1c(=O)n(Cc2ccccc2)c(=O)c2c(C)c(C)sc21 | 136%
Cc1cccc(CNC(=O)c2ccc3c(c2)N(C)C(=O)C2CCCCN32)c1 (configuration not stated) | 0% (active)
CC1=CC(C)(C)N(C(=O)Cc2ccccc2)c2ccccc21 | 115%
O=C(CC1N=C2c3ccccc3N=C(SCc3ccccc3Cl)N2C1=O)NCc1cccs1 (configuration not stated) | 66%
CN(Cc1ccc(F)cc1)S(=O)(=O)c1nnc(NC(=O)c2ccccc2Cl)s1 | 85%
CCOc1cccc(C2c3c(-c4cc(C)ccc4O)n[nH]c3C(=O)N2Cc2ccco2)c1 (configuration not stated) | 8% (active)
CCN(c1cc(C)cc(C)c1)S(=O)(=O)c1nnc(NC(=O)c2cccs2)s1 | 25% (active)
COc1ccc(-n2nc(C(=O)Nc3ccc(C)cn3)c3c4ccccc4n(C)c3c2=O)cc1 | 76%
CCOc1ccc(N2CC(c3nc4ccccc4n3CCOc3ccccc3)CC2=O)cc1 (configuration not stated) | 33% (active)
O=C(CSc1ncc(-c2ccccc2)[nH]1)Nc1cccc(O)c1 | 89%
CCOC(=O)c1c(C)oc2ncnc(Nc3cccc(C(F)(F)F)c3)c12 | 105%
CCN(C(=O)c1ccc2c(=O)n3c(nc2c1)CCCCC3)c1cc(C)ccc1C | 89%
COc1ccc(C(=O)NCCn2cc(SCc3cc(C)ccc3C)c3ccccc32)cc1 | 57%
Cc1cccc(C)c1NC(=O)C(C)Sc1n[nH]c(-c2ccncc2)n1 (configuration not stated) | 76%
